Source: PubChem BioAssay (Tox21)
Records with an inconclusive call do not appear. Calls of active or inactive are those of the source. Calls come from the whole dose curve; as a rule, active = well fitted cell-killing curve with a large enough effect in the repeat runs; inconclusive = weak or mixed curves, or effect the other way; inactive = flat fitted curve, though single readings scatter.
% is set by controls: 0 for no effect and ±100 for the full control effect; potency is the fitted concentration of half-maximal effect.

Experiment: cAMP Responsive Elements (CRE) small molecule antagonists, cell-based qHTS assay: qHTS cell viability counter screen (AID 2060913); note: nearly all actives have a fitted effect of over 40% in size
Settings: CRE-bla HEK293T viability, CellTiter-Glo luminescence, 5 h; series mostly up to 92.4 µM; viability change, negative = cytotoxic: at the top concentration
Source text: U.S. Tox21 Program National Center for Advancing Translational Sciences [NCATS] Division of Preclinical Innovation [DPI] U.S. Environmental Protection Agency [EPA] National Institutes of Environmental Health Sciences [NIEHS] National Toxicology Program [NTP] U.S. Food and Drug Administration [FDA] Tox21 Assay Overview: CREB (cyclic-AMP Responsive Element Binding Protein) is a cellular transcription factor. It binds to certain DNA sequences called cAMP Responsive Elements (CRE) and regulates the transcription of the genes. […] This cell line can be used to find agonists/antagonists of the cyclic AMP signaling pathway. The activation of the report gene under culture conditions can be detected by fluorescence intensity. This cell line has been used to screen the Tox21 10K compound library to identify agonists that induce oxidative stress. The cytotoxicity of the Tox21 compound library against the CRE-bla cell line was tested in parallel by measuring the cell viability using CellTiter-Glo assay (Promega, Madison, WI) in the same wells.
Tox21 Assay Protocol Summary: CRE-bla Hek 293T cells were suspended in assay medium (DMEM containing 10% dialyzed FBS, 0.1 mM NEAA, 1 mM sodium pyruvate and 25 mM HEPES) and dispensed at 2,000 cells/4 uL /well into 1536-well black wall/clear bottom plates using a Multidrop Combi (ThermoFisher Scientific, Waltham, MA) dispenser. After the assay plates were incubated at 37 C/5% CO2 for 18 hrs, 23 nL of compounds dissolved in DMSO, positive controls or DMSO only was transferred to the assay plate by a pintool workstation (Kalypsys, San Diego, CA), followed by addition of 1 uL of 1.25uM NKH477 (0.25 uM as final concentration) in assay medium using a Flying Reagent Dispenser (Aurora Discovery, San Diego, CA). The plates were incubated at 37 C and 5% CO2 for 3 hrs. Then 1 uL of LiveBLAzer B/G FRET substrate (Invitrogen, Carlsbad, CA) was added to each well using Bioraptr Flying Reagent Dispenser (FRD, Aurora Discovery, San Diego, CA). The plates were incubated at room temperature for 2 h, then fluorescence intensities were measured using an Envision plate reader (PerkinElmer, Shelton, CT) at Excitation 405nm, Emission 460nm and 530nm. The % activity was determined from the ratio of 460nm/530nm. For cell viability readout that measures cytotoxicity, 4 uL /well of CellTiter-Glo reagent was added into the assay plates using Bioraptr FRD. After 30 min incubation at room temperature, the luminescence intensity in the assay plates was measured using a ViewLux (PerkinElmer, Shelton, CT) plate reader.
In the case of `C=CCOc1cc(Cl)ccc1C(=O)NCCN(CC)CC`, the “viability change, negative = cytotoxic” value is reported as -3.62% [at 42.5 µM] (inactive).
With `[O-]/[N+](=N\O)c1ccccc1` the Potency was “inactive”.
With `CCCCCNCCCCC` the Potency was “inactive”.
With `COc1c(C)c2c(c(O)c1C/C=C(\C)CCC(=O)OCCN1CCOCC1)C(=O)OC2` the “viability change, negative = cytotoxic” value was 11.6% [at 42.5 µM] (inactive).
With `Cc1cc(N)n(-c2ccccc2)n1` the “viability change, negative = cytotoxic” value was -0.16% (inactive).
With `Brc1c(NC2=NCCN2)ccc2nccnc12` the “viability change, negative = cytotoxic” value was 0.835% [at 42.5 µM] (inactive).
With `CCCCOc1cc(C(=O)OCCN(CC)CC)ccc1N` the “viability change, negative = cytotoxic” value was -0.808% [at 42.5 µM] (inactive).
With `CN(C)CCCSc1ccccc1NC(=O)/C=C/c1ccccc1` the “viability change, negative = cytotoxic” value was -4.75% [at 42.5 µM] (inactive).
In the case of `CCOC(=O)Nc1ccc2c(c1)N(C(=O)CCN1CCOCC1)c1ccccc1S2`, the “viability change, negative = cytotoxic” value is reported as -0.711% [at 42.5 µM] (inactive).
With `O=C(O)CCSCCC(=O)O` the “viability change, negative = cytotoxic” value was 2.06% (inactive).
With `CC(C)OC(=O)c1cc2c(OCC(O)CNC(C)(C)C)cccc2[nH]1` (stereo not given) the “viability change, negative = cytotoxic” value was 13% [at 42.5 µM] (inactive).
With `CCCCCCC#CC(=O)OC` the “viability change, negative = cytotoxic” value was -4.54% (inactive).
For `CC(C)(C)C(=O)CC(=O)C(C)(C)C`, the “viability change, negative = cytotoxic” value was 23.5% (inactive).
With `NCCS(=O)(=O)O` the Potency was “inactive”.
In the case of `O=CN1CCCCC1`, the “viability change, negative = cytotoxic” value is reported as 5.02% (inactive).
In the case of `CC(=O)Nc1cccc(C)c1`, the “viability change, negative = cytotoxic” value is reported as -5.44% (inactive).
With `Oc1ccc(C(O)CNCCCCCCNCC(O)c2ccc(O)c(O)c2)cc1O` (stereo not given) the “viability change, negative = cytotoxic” value was 3.75% [at 42.5 µM] (inactive).
In the case of `CCOC(=O)/C=C/c1ccccc1`, the “viability change, negative = cytotoxic” value is reported as -5.94% (inactive).
In the case of `Clc1ccnc(Cl)n1`, the “viability change, negative = cytotoxic” value is reported as 14.7% (inactive).
With `O=C(O)c1cc(Cl)cc(Cl)c1` the “viability change, negative = cytotoxic” value was 2.28% (inactive).
In the case of `CC(C)C(=O)C(C)C`, the “viability change, negative = cytotoxic” value is reported as -9.28% (inactive).
In the case of `CC(CCc1ccc2c(c1)OCO2)NN` (stereo not given), the “viability change, negative = cytotoxic” value is reported as 6.53% [at 42.5 µM] (inactive).
With `CC(=O)O[C@]1(C(C)=O)CC[C@H]2[C@@H]3C=C(C)C4=CC(=O)CC[C@]4(C)[C@H]3CC[C@@]21C` the Potency was “inactive”.
With `O=C(Cl)c1ccc(F)c(Cl)c1` the “viability change, negative = cytotoxic” value was 26.6% (inactive).
In the case of `Cc1ccc(N(C)C)cc1`, the Potency is reported as “inactive”.
For `CNCc1ccccc1`, the “viability change, negative = cytotoxic” value was -2.88% [at 42.5 µM] (inactive).
In the case of `CCN(CC)C(C)=O`, the “viability change, negative = cytotoxic” value is reported as 5.42% (inactive).
For `CCC(C)C(=O)OC` (stereo not given), the “viability change, negative = cytotoxic” value was -7.46% (inactive).
For `c1ccc(COCc2ccccc2)cc1`, the “viability change, negative = cytotoxic” value was 6.11% (inactive).
For `N[C@@H](CSSC[C@H](N)C(=O)O)C(=O)O`, the viability change, negative = cytotoxic was 0% [at 0.349 µM] (inactive).
With `CCOC(=O)C1=NN(c2ccccc2)C(=O)C1` the “viability change, negative = cytotoxic” value was 0.0777% (inactive).
With `CCCCCC(=O)OCCc1ccccc1` the “viability change, negative = cytotoxic” value was 6.92% (inactive).
For `NNC(=O)c1ccncc1`, the Potency was “inactive”.
With `CO[C@H]1C=CO[C@@]2(C)Oc3c(C)c(O)c4c(O)c(cc(O)c4c3C2=O)NC(=O)/C(C)=C\C=C/[C@H](C)[C@H](O)[C@@H](C)[C@@H](O)[C@@H](C)[C@H](OC(C)=O)[C@@H]1C` the “viability change, negative = cytotoxic” value was 14.4% (inactive).
For `CCCCC(C)C(=O)O` (stereo not given), the “viability change, negative = cytotoxic” value was 2.82% (inactive).
In the case of `CC(O)CN(CCN(CC(C)O)CC(C)O)CC(C)O` (stereo not given), the Potency is reported as “inactive”.
For `CN(C[C@@H](CC[N+]12CCC(C3CCCCC3)(CC1)CC2)c1ccc(Cl)c(Cl)c1)C(=O)c1cc(C(F)(F)F)cc(C(F)(F)F)c1`, the Potency was 54.5 µM (active).
With `CC1(C)S[C@@H]2[C@H](NC(=O)C(c3ccccc3)S(=O)(=O)O)C(=O)N2[C@H]1C(=O)O` (stereo not given in full) the “viability change, negative = cytotoxic” value was 1.77% [at 42.5 µM] (inactive).
For `CC(C)NCCCC1(C(N)=O)c2ccccc2-c2ccccc21`, the “viability change, negative = cytotoxic” value was -4.05% [at 42.5 µM] (inactive).
With `CC1(C)C(O)C(C)(C)C1O` (stereo not given) the “viability change, negative = cytotoxic” value was 4.63% (inactive).
